Source: the supplement of paper PMC11001985
Values without a mark were called inactive.

Compound: C#CCNC(=O)CCSSCCC(=O)NCCc1ccc(C=O)c(C=O)c1
Experiment: lysine labeling ratio R10:1 (500 µM / 50 µM probe), SILAC-ABPP in living cells; higher = lower intrinsic lysine reactivity toward the probe, active = 2 or less
Settings: HeLa; probe concentrations 500 vs 50 µM
Outline: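 Forward and reverse SILAC label swaps were used with living light and heavy HeLa cells in PBS at room temperature, which were given an alkyne-tagged, disulfide-linked lysine probe at 50 µM or 500 µM. R is the per-lysine filtered median high-probe/low-probe MS1 peptide ratio, with the median then taken across both swap directions. Values are limited to 20.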

Chain of UniProt P10809 (P10809 whole entry): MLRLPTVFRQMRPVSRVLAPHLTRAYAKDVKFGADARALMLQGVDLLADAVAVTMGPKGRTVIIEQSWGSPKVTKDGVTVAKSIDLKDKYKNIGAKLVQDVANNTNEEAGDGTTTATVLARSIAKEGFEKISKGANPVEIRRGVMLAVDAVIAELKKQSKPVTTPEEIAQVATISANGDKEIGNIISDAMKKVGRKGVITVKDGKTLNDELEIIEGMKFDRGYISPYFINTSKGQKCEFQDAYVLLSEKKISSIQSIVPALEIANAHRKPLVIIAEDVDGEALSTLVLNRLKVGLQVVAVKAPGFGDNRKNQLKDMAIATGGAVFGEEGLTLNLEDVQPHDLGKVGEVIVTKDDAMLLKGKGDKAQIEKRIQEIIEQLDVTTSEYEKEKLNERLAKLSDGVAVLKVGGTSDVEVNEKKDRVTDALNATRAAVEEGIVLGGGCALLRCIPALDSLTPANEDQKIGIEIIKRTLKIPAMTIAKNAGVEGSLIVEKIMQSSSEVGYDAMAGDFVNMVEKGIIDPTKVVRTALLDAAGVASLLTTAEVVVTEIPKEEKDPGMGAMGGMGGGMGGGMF
Chain of UniProt P51153 (P51153 whole entry): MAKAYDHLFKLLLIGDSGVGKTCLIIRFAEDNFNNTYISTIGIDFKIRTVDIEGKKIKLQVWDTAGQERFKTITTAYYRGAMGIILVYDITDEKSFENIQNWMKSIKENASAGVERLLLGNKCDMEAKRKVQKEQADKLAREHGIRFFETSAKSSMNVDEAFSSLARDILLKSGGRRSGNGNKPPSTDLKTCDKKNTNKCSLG
Chain of UniProt Q9HB71 (Q9HB71 whole entry): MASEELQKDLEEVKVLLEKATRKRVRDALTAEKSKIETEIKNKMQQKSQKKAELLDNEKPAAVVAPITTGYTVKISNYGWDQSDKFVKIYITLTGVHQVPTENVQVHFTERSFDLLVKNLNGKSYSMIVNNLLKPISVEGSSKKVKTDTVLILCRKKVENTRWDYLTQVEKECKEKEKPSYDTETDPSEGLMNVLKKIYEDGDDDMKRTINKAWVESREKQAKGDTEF
Chain of UniProt P05141 (P05141 whole entry): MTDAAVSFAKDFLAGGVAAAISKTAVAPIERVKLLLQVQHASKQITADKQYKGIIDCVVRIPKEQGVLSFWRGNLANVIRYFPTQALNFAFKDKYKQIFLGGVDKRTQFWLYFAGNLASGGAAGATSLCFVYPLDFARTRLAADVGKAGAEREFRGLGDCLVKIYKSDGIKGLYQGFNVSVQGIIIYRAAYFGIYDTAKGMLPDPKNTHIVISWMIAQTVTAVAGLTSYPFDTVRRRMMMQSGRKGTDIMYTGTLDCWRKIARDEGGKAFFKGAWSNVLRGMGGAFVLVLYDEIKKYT
Chain of UniProt P78333 (P78333 whole entry): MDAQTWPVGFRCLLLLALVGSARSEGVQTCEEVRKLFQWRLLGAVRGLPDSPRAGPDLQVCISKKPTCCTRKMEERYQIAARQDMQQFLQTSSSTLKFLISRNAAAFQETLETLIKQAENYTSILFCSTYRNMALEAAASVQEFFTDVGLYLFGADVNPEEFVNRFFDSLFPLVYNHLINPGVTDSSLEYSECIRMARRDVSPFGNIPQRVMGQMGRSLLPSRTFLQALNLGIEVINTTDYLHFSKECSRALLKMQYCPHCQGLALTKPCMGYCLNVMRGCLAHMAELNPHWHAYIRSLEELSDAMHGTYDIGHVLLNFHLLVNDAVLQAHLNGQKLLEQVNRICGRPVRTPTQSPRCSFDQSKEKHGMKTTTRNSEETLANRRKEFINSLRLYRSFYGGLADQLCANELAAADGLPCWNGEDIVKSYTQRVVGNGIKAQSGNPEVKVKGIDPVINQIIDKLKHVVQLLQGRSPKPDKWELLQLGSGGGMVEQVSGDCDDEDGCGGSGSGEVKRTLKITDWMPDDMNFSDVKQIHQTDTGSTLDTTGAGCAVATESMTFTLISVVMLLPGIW
Chain of UniProt O95573 (O95573 whole entry): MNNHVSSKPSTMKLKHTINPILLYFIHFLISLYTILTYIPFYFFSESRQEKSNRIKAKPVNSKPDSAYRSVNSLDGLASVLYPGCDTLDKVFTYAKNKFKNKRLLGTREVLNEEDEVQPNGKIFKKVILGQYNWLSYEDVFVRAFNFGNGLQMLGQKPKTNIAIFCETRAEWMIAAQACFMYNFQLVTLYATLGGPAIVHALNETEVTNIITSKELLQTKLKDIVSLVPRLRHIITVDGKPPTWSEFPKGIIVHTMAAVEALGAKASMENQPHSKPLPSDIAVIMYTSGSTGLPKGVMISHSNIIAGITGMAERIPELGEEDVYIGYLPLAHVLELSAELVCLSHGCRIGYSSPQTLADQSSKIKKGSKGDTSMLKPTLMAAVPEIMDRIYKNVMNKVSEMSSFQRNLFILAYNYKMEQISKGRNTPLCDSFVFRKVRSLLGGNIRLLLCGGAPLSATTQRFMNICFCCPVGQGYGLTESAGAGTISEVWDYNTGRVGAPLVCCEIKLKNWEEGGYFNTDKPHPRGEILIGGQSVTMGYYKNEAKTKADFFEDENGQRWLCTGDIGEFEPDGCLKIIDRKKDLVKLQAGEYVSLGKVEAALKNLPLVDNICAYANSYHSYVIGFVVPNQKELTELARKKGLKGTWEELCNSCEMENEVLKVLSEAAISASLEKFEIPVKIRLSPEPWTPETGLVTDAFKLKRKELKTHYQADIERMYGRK
Chain of UniProt P30086 (P30086 whole entry, looked up): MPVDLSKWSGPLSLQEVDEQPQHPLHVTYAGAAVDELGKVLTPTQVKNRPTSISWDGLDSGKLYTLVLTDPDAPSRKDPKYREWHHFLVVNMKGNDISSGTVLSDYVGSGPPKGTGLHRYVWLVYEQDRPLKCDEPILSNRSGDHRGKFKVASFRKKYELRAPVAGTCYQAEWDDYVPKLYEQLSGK
Chain of UniProt Q14980 (Q14980 whole entry): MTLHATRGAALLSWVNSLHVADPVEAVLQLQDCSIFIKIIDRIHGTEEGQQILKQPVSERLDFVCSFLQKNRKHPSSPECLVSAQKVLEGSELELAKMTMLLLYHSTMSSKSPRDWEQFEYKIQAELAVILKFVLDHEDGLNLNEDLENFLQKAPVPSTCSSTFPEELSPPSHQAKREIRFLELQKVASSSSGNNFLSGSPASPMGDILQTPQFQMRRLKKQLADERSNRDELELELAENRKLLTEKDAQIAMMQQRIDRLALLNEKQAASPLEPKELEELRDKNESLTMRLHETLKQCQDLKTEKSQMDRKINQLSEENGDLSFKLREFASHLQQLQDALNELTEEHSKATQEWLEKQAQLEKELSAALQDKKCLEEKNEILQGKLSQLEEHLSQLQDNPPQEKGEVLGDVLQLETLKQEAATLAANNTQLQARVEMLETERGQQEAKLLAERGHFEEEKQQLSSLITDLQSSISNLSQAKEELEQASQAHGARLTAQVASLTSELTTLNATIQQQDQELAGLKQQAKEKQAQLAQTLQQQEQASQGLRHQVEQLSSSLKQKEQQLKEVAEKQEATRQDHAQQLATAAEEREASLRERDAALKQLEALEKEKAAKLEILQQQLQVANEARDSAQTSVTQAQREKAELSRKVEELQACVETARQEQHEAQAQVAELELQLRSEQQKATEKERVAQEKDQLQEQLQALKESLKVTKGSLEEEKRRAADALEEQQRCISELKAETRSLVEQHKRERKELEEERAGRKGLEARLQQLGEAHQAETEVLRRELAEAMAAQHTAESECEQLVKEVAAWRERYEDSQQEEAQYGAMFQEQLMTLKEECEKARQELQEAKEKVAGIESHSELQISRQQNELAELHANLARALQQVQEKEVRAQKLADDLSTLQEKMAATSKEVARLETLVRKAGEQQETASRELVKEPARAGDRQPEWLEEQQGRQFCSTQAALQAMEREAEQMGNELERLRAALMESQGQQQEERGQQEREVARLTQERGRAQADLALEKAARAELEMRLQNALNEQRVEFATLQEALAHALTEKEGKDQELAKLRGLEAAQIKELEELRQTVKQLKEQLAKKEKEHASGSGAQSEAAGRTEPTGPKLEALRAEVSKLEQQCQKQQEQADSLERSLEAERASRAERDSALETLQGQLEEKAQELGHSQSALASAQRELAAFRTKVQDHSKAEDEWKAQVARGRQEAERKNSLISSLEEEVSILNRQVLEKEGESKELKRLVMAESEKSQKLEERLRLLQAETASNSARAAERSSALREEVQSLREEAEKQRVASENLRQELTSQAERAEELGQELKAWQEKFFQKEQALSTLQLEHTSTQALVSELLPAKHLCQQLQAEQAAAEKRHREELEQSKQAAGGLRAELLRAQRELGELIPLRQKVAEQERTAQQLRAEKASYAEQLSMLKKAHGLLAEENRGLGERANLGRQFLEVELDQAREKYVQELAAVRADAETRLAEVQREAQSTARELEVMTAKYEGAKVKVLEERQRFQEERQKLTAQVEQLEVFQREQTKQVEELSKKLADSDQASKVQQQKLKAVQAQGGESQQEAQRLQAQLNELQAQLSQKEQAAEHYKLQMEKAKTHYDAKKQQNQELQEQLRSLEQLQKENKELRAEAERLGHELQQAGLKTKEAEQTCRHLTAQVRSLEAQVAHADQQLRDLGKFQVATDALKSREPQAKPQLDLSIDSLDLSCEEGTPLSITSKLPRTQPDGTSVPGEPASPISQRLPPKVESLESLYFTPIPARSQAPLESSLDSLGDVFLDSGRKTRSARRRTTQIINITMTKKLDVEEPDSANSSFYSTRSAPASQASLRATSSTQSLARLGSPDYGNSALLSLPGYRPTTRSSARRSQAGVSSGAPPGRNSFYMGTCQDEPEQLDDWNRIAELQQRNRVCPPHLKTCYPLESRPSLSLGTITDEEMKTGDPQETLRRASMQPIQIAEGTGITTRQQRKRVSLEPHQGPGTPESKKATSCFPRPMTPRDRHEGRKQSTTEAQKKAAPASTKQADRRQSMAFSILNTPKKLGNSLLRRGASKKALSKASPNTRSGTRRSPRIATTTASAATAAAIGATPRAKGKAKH

| Target | lysine labeling ratio R10:1 |
| --- | --- |
| HSPB1 (lysine site: K123) (UniProt P04792) | 2.35 |
| SUB1 (lysine site: K41) (UniProt P53999) | 1.41 (active) |
| UniProt P62273 (lysine site: K33) | 1.51 (active) |
| UniProt P78333 (lysine site: K385) | 2.8 |
| GNAI2 (lysine site: K313) (UniProt P04899) | 1.06 (active) |
| RAB13 (lysine site: K172) (UniProt P51153) | 4.07 |
| CD109 (lysine site: K567) (UniProt Q6YHK3) | 3.37 |
| ACSL3 (lysine site: K397) (UniProt O95573) | 3.08 |
| PEBP1 (lysine site: K187) (UniProt P30086) | 2.64 |
| UniProt P83881 (lysine site: K38) | 1.61 (active) |
| SLC25A5 (lysine site: K63) (UniProt P05141) | 3.19 |
| CACYBP (lysine site: K223) (UniProt Q9HB71) | 1.74 (active) |
| NUMA1 (lysine site: K573) (UniProt Q14980) | 1.46 (active) |
| PICALM (lysine site: K324) (UniProt Q13492) | 1.36 (active) |
| ATP2A2 (lysine site: K169) (UniProt P16615) | 7.34 |
| COL5A1 (lysine site: K1708) (UniProt P20908) | 1.7 (active) |
| HSPD1 (lysine site: K523) (UniProt P10809) | 5.04 |
